Out of some 48,000 compounds screened, about 13,000 (27%) showed an effect of 50% or more. The list shows a part of the results.

Experimental findings from ChEMBL document CHEMBL3988442, “University of Dundee, Small-Polar-MMV Screening Library” (2021) are described below.

The test system of this assay is Wolbachia pipientis. As to the kind of experiment: Anti-Wolbachia Cell-Based Screen. Type of assay: functional. Also on record: scale not given: in the data most compounds retested in dose-response had high values. Conditions: 5 µM.
Consider `Cc1cccc(N2CCC(N3CCC4(CN(C)C(=O)O4)C3)CC2)c1C` (centres undefined), for which the “Percent Effect” value was 10.35%.
Next, `CN(C)C(=O)C1(CCCc2ccccn2)CCN1Cc1nccn1C` (centres undefined): 105.4%.
With `CN(C)C(=O)CCNC(=O)Nc1sc2ccccc2c1Cl`, the “Percent Effect” value is recorded as -12.49%.
Next, `O=C(CN1C(=O)CCC1=O)N1Cc2cncnc2C1`: 12.03%.
Take `CCN1CCC(Cn2ccc3c(OC)c(OC)ccc3c2=O)C1` (centres undefined): the “Percent Effect” value is recorded as -8.791%.
`COC(=O)c1ccoc1CN(C1CC1)C1CCS(=O)(=O)C1` (centres undefined): the “Percent Effect” value was found to be 104.7%.
Take `CC(C)CSc1ccc(-n2cccn2)nn1`: the “Percent Effect” value is recorded as -15.59%.
To `O=S(=O)(CCO)Cc1ccc(OCC(F)(F)F)cc1` belongs 1.249%; to `COc1ccccc1CC(C)N(C)S(C)(=O)=O` (centres undefined), 9.665%.
As for `O=C(CN1CCc2c(ncn2C2CC2)C1)NC1CCOCC1`, the “Percent Effect” value was 127.5%.
To `COCc1ccccc1C(=O)NCC(c1c(F)cccc1F)N(C)C` (centres undefined) belongs -0.8203%; to `O=C(c1cnc(C2CC2)s1)N1CCCC(n2cccn2)C1` (centres undefined), 6.794%; to `CCC(CNC(=O)c1ccco1)N1CCc2ccccc2C1` (centres undefined), 8.519%.
To `Cc1cccc(CN2CCCC3(Cc4ccccc4CNC3=O)C2)n1` (centres undefined) belongs 122.4%; to `COc1ccc(CN2CCO[C@H]3CN(C4CCC4)CC[C@H]3C2=O)cc1.O=C(O)C(F)(F)F`, -4.57%; to `CCS(=O)(=O)N1CCC2(CC1)c1ncc(-c3cccnc3)n1CCN2C`, 107%.
As for `O=C(c1cccc2ncccc12)N1CCCN(c2cccnn2)CC1`, the “Percent Effect” value is reported as -3.765%.
To `CC(C)N1CCC(CNC(=O)CCc2cc(F)ccc2F)C1` (centres undefined) belongs 16.43%.
For `CC(C)(C(=O)NCCC(=O)O)c1cccc(Br)c1`, the “Percent Effect” value is -20.92%.
To `Cc1cc(C(=O)NCc2ccc(F)cc2)c2c(C3CCCN3)noc2n1` (centres undefined) belongs 101.4%.
Regarding `O=S1(=O)C[C@@H]2[C@H](C1)N(Cc1ncc[nH]1)CCN2C/C=C/c1ccccc1`, the “Percent Effect” value was found to be -2.971%.
To `CCCc1cc(C(=O)N[C@H](C)[C@@H](O)c2ccc(O)cc2)n(C)n1` belongs 110%; to `Cc1cccc(N(CC(=O)N2CCCCC2)Cc2ccno2)c1`, 2.857%; to `OCc1csc(N2CCCN(Cc3ccc(F)cc3)CC2)n1`, 11.91%.
To `COC1CCN(C(=O)Cn2ccc3ccccc32)CC1` belongs 0.3613%; to `O=C(O)C(F)(F)F.O=C(c1ccco1)N1CCC2(CCCN(c3ncccn3)C2)C1` (centres undefined), 85.77%.
Next, `CN(C)CCC1CCCCN1Cc1cnn(C)c1C1CC1` (centres undefined): -0.7786%; `O=C(NCc1ccccc1F)Nc1ccn(CCN2CCOCC2)n1`: -47.91%.
In the case of `CCc1c(C)nc2n(c1=O)CC(C(=O)Nc1nccs1)CS2` (centres undefined), the “Percent Effect” value was 17.24%.
To `CCCn1nnnc1CN(C)C(C)c1ccc(C)cc1` (centres undefined) belongs 0.6006%.
Regarding `CC(C)(C)CC(=O)N1CSCC1C(=O)NC1=NCCS1` (centres undefined), the “Percent Effect” value is 6.289%.
Next, `CCc1nc2n(n1)CC(NCc1ccnc(-c3ccccc3)n1)CC2` (centres undefined): 7.748%; `CCC(CNC(C)=O)(OC)c1ccccc1` (centres undefined): -7.237%.
To `Cc1nc(N(C)CCCc2nccn2C)c2nc(C)oc2n1` belongs -2.669%; to `Cc1ccc(NC2CCCN(Cc3ccc(Cl)cc3)C2)nn1` (centres undefined), 105.3%.
Next, `CCc1nn(C)c(Cl)c1CN1CCN(c2ccc(C(N)=O)cn2)CC1`: -7.307%.
Regarding `O=C(Nc1cn[nH]c1)N(CCO)C1CCc2ccccc21` (centres undefined), the “Percent Effect” value was 3.342%.
Consider `CCCn1ncc(CN2C[C@@H]3CCCN3C[C@@H]2CCSC)c1C`, for which the “Percent Effect” value is reported as -13.92%.
Next, `COc1ccc(F)cc1S(=O)(=O)NCC(c1cccn1C)N(C)C` (centres undefined): -20.36%; `CN(C)CCNCC1CCOC(C)(C)C1` (centres undefined): 114.8%; `CN1CCC(c2cccc(NCc3ccncc3)n2)CC1`: 80.62%.
To `Cc1cnc(C(=O)N2C[C@H]3CN(Cc4cccs4)C[C@H]3C2)cn1` belongs 71.69%; to `O=C(NCC(F)(F)F)C1CCCN(Cc2ccno2)C1` (centres undefined), -13.93%.
For `CN(Cc1nc2ccccc2[nH]1)C(=O)C(C)(C)n1cc(Cl)cn1`, the “Percent Effect” value is reported as 2.79%.
In the case of `CCOCc1nc(-c2cccc(OC)c2OC)n(C2CCN(C)CC2)n1`, the “Percent Effect” value worked out at 115.7%.
For `CC(=O)Nc1cccc(C(=O)N2CCc3c(nc(N(C)C)[nH]c3=O)C2)c1`, the “Percent Effect” value was -4.662%.
As to `CCC(N)C(=O)N1CCC(OCc2ccc(Cl)c(Cl)c2)CC1.Cl` (centres undefined), the “Percent Effect” value came to 104.6%.
To `O=C(Cc1cccs1)N1CCOCC1CO` (centres undefined) belongs -3.953%; to `Cc1ccc(C(=O)N(C)Cc2ccc(Br)o2)c(=O)[nH]1`, 131.8%; to `c1ccc(-c2nc(CNC3CCc4ncnn4C3)no2)cc1` (centres undefined), 109.8%.
Regarding `CC(C)(C)c1nnc(CN2CCC(c3cc4ccccc4[nH]3)CC2)o1`, the “Percent Effect” value is 4.334%.
To `CC(C)COCC1CN(Cc2cnn(C)c2)Cc2ncn(C)c21` (centres undefined) belongs 123.1%; to `COCC1CCN(CCCc2cccc(OC)c2)CC1`, -10.46%.
Regarding `CN(Cc1ccccc1O)C(=O)Nc1cc(F)cc(N2CCCC2)c1`, the “Percent Effect” value is given as -6.524%.
To `O=C(O)C(F)(F)F.O=C1CC(c2ccccc2)C2(CCN(C(=O)c3ccncc3F)CC2)N1` (centres undefined) belongs 7.558%; to `FC(F)(F)Oc1ccc(-c2c[nH]c([C@@H]3COCCN3)n2)cc1`, -3.996%.
Next, `O=C1NCCCC12CCN(c1nc3c(c(C(F)(F)F)n1)CCCC3)C2` (centres undefined): -1.844%; `CCn1cncc1CN1CCN(CC2(c3ccc(C)cc3)CC2)CC1.Cl`: 124%.
In the case of `CN1CCOC(CNCc2nc(-c3ccoc3)no2)C1` (centres undefined), the “Percent Effect” value is -1.201%.
Next, `CCN1CCc2onc(CNc3ncccn3)c2C1`: 1.38%; `Cc1cc(CCC(=O)NCc2nccn2C)ccc1Br`: 125.4%; `CC(C(=O)N1CCCN(c2ncccc2C#N)CC1)n1cncn1` (centres undefined): 99.83%.
Regarding `Cc1ncc(CN2CCOC(CN(C)c3cccnn3)C2)s1` (centres undefined), the “Percent Effect” value is -7.672%.
`CN(CCO)C[C@@H]1CN(C(=O)Cc2ccc3ccccc3c2)C[C@@H]1CO`: the “Percent Effect” value was -10.71%.
To `O=C(CO)N1CCN(C(=O)c2coc3ccccc23)CC1` belongs -5.618%.
Next, `O=C(c1ccc2ccccc2c1)C1CCCN(C(=O)Cn2cnnn2)C1` (centres undefined): -17.21%; `Cc1cc(-c2ccc(C(C)N3CCOCC3)cc2)cnc1N` (centres undefined): 25.58%.
As for `CSc1ncc(Cl)c(C(=O)NC(Cc2ccccc2)C(=O)O)n1` (centres undefined), the “Percent Effect” value was 98.91%.
For the molecule `Cn1ncc(C2CC(=O)NCc3nc4ccccn4c32)c1C1CC1` (centres undefined), the “Percent Effect” value is on record as 1.817%.
To `COc1ccc2c(ccn2CCC(=O)Nc2ccc(C(N)=O)cc2)c1` belongs 111.4%.
Next, `Cc1ccc(CNC(=O)NCC(=O)NC(C)(C)C)c(N2CCCC2)c1`: 2.082%; `c1cc(N2CCC(c3nnc(Cn4ccnc4)n3C3CC3)CC2)ccn1`: -8.252%; `CC1CCN(S(=O)(=O)NCc2ccccc2Cn2cccn2)CC1`: 110.3%.
To `Cc1cc(C)n(CCC(=O)OCC(=O)N2CCc3sccc3C2)n1` belongs 1.296%; to `CCn1c(C2CCCNC2)nn(CCn2cncn2)c1=O` (centres undefined), 98.85%; to `CC(C)c1nnc2n1CCN(C(=O)c1ccc(OCC3CC3)nc1)C2`, -21%.
In the case of `CO[C@@H]1CO[C@@]2(CCCN(Cc3nc(C)cs3)C2)C1.O=C(O)C(F)(F)F`, the “Percent Effect” value stood at 128.3%.
Regarding `O=S(=O)(NCCC(O)c1cccs1)c1ccccc1` (centres undefined), the “Percent Effect” value was 2.573%.
Next, `CCC(C)N(Cc1ccncc1)C(=O)CCC(=O)OC` (centres undefined): -41.55%; `CC(C(=O)N1CCOCC1)S(=O)(=O)Cc1noc(C(C)(C)C)n1` (centres undefined): -4.281%.
Next, `CCN(CC)Cc1ccc(C(=O)NC2CCc3cc(F)ccc32)o1` (centres undefined): 6.12%; `CCn1ccnc1CN1CCN(c2ccc3nnc(C)n3n2)CC1`: -14.29%.
On to `O=C(NCc1ccc(CN2CCCCC2)cc1)Nc1cccnc1`, for which the “Percent Effect” value is reported as -23.63%.
Turning to `O=C(CN1CCCC1Cn1cncn1)NCCOc1cccc(F)c1` (centres undefined), the “Percent Effect” value is 0.2795%.
Next, `Cc1cnn(CCNCc2csc(-c3ccc4c(c3)OCO4)n2)c1`: -11.61%.
To `CCc1nc2n(n1)CCCC2NC(=O)Nc1cc(OC)ccc1C` (centres undefined) belongs 24.05%.
Next, `Cn1nnnc1SCCC(=O)NCC(C)(C)c1ccccc1F`: -11.64%; `Cc1cccc(C2CCCN(C(=O)C3CCN(CC(N)=O)CC3)C2)c1` (centres undefined): -11.42%.
For the molecule `CCOc1cc(=O)n2c(c1C(=O)OCc1ccc(F)cc1)CCCC2`, the “Percent Effect” value turned out to be 95.56%.
Turning to `Cc1cccc(OC2CCN(C(=O)CNC(=O)N(C)C)CC2)c1`, the “Percent Effect” value is recorded as 0.03491%.
Next, `CC(C)=CCN1CCN(CCCOc2ccccc2)[C@H]2CS(=O)(=O)C[C@H]21`: -8.839%; `O=C(c1ccno1)N1CCC2(CC1)C(=O)Nc1ccccc12`: 0.1339%.
To `CC1(Cc2ccc3c(c2)OCO3)CCCN(S(=O)(=O)N2CCCC2)C1` (centres undefined) belongs -20.92%; to `CS(=O)(=O)N1CC(c2nc[nH]n2)c2cc(C(=O)NC3CCCC3)ccc21` (centres undefined), 0.6803%; to `CCCN1C[C@H]2CC[C@@H]1CN(Cc1cccc(-n3cccn3)c1)C2`, -7.313%.
Regarding `Cc1ccc(CSc2nc(N)cc(NCC(=O)N3CCNCC3)n2)cc1`, the “Percent Effect” value is reported as 0.4693%.
Consider `Cc1nnc([C@@H]2CCO[C@@H]3CCN(C(=O)Cc4ccccn4)C[C@@H]32)o1`, for which the “Percent Effect” value is on record as -1.99%.
`CN(CC(=O)NCc1ccccn1)C1CCCN(c2cccnn2)C1` (centres undefined): the “Percent Effect” value worked out at 106.6%.
To `Cc1ncc2c(n1)CN(Cc1nc(-c3ccsc3)oc1C)CC2` belongs 102.9%.
To `CNC(=O)c1cccnc1NCCOc1ccc(CC#N)cc1` belongs 4.731%; to `O=C(NCc1ccco1)[C@H]1C[C@@H]2CCN(c3ncccn3)C[C@H]2O1.O=C(O)C(F)(F)F`, 105.1%; to `CN(C)Cc1nnc(C2CCCN(c3nc(C(N)=O)cs3)C2)n1C` (centres undefined), 10.64%.
Next, `COCCC(=O)N(Cc1cccnc1)CC1CCN(C2CCCC2)CC1`: -4.098%; `CCNC(=O)CNS(=O)(=O)c1cc(Br)ccc1F`: -3.098%.
